Results published in PubChem BioAssay.
Active and inactive are the calls of the source.

How the values were obtained:
[1] = E. coli DRC41 culture turbidity changes, primary screen, E. coli filamentation inducer project, strain DRC41, OD650, 48 h (AID 1152);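 note: E. coli MC1000 strain DRC41 lacking acrAB efflux pump and sulA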; details: E. coli DRC41 (acrAB sulA), higher = more signal, called active from +8 up or from −8 down
[2] = small-molecule binders of probe aLefty1, primary screen, biochemical, small-molecule microarray, 635/667 nm fluorescence (AID 1153); details: higher = more signal;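 note: score merges spot fluorescence with signal-to-noise ratio from the scanned slide images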
[3] = PSAC antagonists in infected red cells, primary screen, cell-based, P. falciparum Indochina, OD700, 1 h (AID 1154); details: P. falciparum Indochina infected RBC osmotic lysis, higher = more signal, called active from +8 up or from −8 down
[4] = PSAC antagonists in infected red cells, primary screen, cell-based, P. falciparum Indochina, OD700, 2 h (AID 1155);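 note: lysis reports solute entry through the parasite surface anion channel PSAC; channel blockers reduce lysis of infected cells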; details: P. falciparum Indochina infected erythrocytes, osmotic lysis OD700; higher = more signal, called active from +8 up or from −8 down
[5] = osmotic lysis modulators in infected erythrocytes, primary screen, PSAC antagonist project, cell-based, P. falciparum Indochina, OD700, 3 h (AID 1156); details: higher = more signal, called active from +8 up or from −8 down
[6] = PSAC antagonists in infected red cells, primary screen, cell-based, P. falciparum Indochina, OD700, 18 h (AID 1157); details: P. falciparum Indochina infected erythrocytes, osmotic lysis OD700, 18 h; higher = more signal, called active from +8 up or from −8 down
[7] = modulators of S6 phosphorylation in cells, primary screen, cell-based, A549, cytoblot, luminescence, serum-stimulated (AID 1158); details: A549 phospho-S6 cytoblot, 5 h, higher = more signal;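 note: serum-stimulated A549 lung adenocarcinoma cells; signal is phosphorylated S6 detected by cytoblot immunostaining with HRP secondary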
[8] = molecular target: NADPH oxidase 2 (Homo sapiens) (UniProt P04839); test: NOX2-dependent H2O2 signal modulators, primary screen, NOX inhibitor project, cell-based, HEK293-NOX2, PMA-stimulated, Amplex Red fluorescence (AID 1159); details: 45 min, higher = more signal, called active from +8 up or from −8 down; note: test concentration not given here
[9] = molecular target: NADPH oxidase 4 (Homo sapiens) (UniProt Q9NPH5); test: NOX4-dependent H2O2 signal modulators, primary screen, NOX inhibitor project, cell-based, HEK293-NOX4, tetracycline-induced, Amplex Red fluorescence (AID 1160); details: 45 min, higher = more signal, called active from +8 up or from −8 down
[10] = molecular target: NADPH oxidase 5 (Homo sapiens) (UniProt Q96PH1); test: NOX5-dependent H2O2 signal modulators, primary screen, NOX inhibitor project, cell-based, HEK293-NOX5, Amplex Red fluorescence (AID 1161); details: HEK293-NOX5, ionomycin, 45 min, higher = more signal
NADPH oxidase 5 (Homo sapiens), sequence (Q96PH1 whole entry, looked up): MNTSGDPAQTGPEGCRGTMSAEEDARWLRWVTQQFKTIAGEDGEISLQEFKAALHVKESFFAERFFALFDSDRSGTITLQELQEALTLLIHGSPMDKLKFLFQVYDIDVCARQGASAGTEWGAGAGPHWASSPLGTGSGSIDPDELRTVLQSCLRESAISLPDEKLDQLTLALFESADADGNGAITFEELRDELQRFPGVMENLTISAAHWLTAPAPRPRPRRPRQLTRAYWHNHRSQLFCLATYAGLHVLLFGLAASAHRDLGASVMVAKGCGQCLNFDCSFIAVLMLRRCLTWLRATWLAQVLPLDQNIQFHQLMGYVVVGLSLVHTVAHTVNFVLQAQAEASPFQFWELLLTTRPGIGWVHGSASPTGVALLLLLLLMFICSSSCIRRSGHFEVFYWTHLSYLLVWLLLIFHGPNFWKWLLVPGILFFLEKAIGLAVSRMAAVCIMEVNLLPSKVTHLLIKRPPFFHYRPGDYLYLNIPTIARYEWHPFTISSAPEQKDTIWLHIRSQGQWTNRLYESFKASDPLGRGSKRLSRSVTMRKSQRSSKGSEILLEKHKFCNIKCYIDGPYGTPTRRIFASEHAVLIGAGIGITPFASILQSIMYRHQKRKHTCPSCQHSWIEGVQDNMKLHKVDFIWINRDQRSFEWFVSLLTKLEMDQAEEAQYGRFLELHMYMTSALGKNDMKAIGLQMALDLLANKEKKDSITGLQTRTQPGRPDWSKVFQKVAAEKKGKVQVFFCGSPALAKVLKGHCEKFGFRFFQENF

NADPH oxidase 2 (Homo sapiens), sequence (P04839 whole entry, looked up): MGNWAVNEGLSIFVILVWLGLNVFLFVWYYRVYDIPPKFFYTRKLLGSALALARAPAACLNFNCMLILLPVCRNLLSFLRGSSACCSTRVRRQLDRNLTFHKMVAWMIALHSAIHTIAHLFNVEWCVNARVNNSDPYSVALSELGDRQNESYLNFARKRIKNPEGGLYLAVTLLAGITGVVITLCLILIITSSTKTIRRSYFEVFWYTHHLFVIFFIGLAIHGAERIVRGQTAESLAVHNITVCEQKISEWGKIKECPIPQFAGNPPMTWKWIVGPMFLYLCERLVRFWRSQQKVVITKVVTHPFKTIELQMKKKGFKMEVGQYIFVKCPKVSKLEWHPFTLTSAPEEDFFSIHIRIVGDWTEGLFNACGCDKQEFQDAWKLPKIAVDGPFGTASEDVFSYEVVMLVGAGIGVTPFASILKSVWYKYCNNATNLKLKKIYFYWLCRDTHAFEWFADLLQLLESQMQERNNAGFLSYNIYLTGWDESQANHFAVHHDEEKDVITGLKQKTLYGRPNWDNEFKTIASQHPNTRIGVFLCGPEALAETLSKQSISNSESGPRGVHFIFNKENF
NADPH oxidase 4 (Homo sapiens), sequence (Q9NPH5 whole entry, looked up): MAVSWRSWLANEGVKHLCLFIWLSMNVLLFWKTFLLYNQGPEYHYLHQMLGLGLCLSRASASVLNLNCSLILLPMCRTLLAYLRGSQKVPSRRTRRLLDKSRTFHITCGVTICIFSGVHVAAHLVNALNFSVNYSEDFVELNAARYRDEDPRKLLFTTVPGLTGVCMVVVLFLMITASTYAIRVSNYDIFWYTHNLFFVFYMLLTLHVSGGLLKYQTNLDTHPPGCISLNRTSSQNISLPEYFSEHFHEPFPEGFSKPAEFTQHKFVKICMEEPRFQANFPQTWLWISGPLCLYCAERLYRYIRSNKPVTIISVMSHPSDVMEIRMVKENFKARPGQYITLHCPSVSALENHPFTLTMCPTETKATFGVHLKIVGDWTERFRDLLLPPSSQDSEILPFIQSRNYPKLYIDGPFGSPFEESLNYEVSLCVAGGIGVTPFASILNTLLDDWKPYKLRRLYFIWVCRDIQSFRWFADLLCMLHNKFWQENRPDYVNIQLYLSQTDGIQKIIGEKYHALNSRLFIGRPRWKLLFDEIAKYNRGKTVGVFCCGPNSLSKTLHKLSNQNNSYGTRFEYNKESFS

SMILES	z-score [1]	composite z-score [2]	z-score [3]	z-score [4]	z-score [5]	z-score [6]	z-score [7]	z-score [8]	z-score [9]	z-score [10]
NCCCCCNC(=O)[C@H]1C[C@H]2C(=O)NCC(=O)N2[C@H]1c1cccc(OCCO)c1	1.5 (inactive)	-0.505	2.03 (inactive)	0.508 (inactive)	2.65 (inactive)	0.0799 (inactive)	0.753	0.972 (inactive)	1.02 (inactive)	1.39
[N-]=[N+]=Nc1ccccc1C[C@]1(C(=O)NCCN2CCOCC2)N=C(c2ccc(OCCCO)cc2)O[C@H]1c1ccccc1	0.0623 (inactive)	0.728	14.1 (active)	1.53 (inactive)	1.37 (inactive)	0.766 (inactive)	-0.0135	-1.92 (inactive)	0.0642 (inactive)	-1.32
CCC[C@@H]1C=C(C(=O)O)[C@H](c2ccc(C)cc2)N1S(=O)(=O)c1ccc(C)cc1	-0.75 (inactive)	0.114	0.0822 (inactive)	0.932 (inactive)	-0.246 (inactive)	1.03 (inactive)	-0.476	0.769 (inactive)	-0.741 (inactive)	0.101
O=C(CCN1CCOCC1)c1cccc(O)c1	-0.202 (inactive)	0.154	0.205 (inactive)	-1.48 (inactive)	-0.582 (inactive)	-1.68 (inactive)	0.4	-2.74 (inactive)	-0.206 (inactive)	1.72
CCCC[C@H]1OB(O)C[C@H]2C1=C(C)C[C@H]1C(=O)N(Cc3ccccc3)C(=O)[C@H]12	1.53 (inactive)	-0.147	1.27 (inactive)	0.0503 (inactive)	-0.348 (inactive)	0.157 (inactive)	0.918	0.0393 (inactive)	0.765 (inactive)	0.789
COCCCNC(=O)[C@@]1(CCC(=O)OC(C)(C)C)N=C(c2ccc(OCCCO)cc2)O[C@H]1c1ccccc1CN=[N+]=[N-]	0.369 (inactive)	0.428	23.2 (active)	4.71 (inactive)	1.35 (inactive)	0.883 (inactive)	0.0769	1.95 (inactive)	2.2 (inactive)	2.48
O=C1O[C@H](c2ccccc2)[C@H](c2ccccc2)N2[C@H]1[C@@H](C(=O)NC[C@H](O)c1ccccc1)[C@]1(C(=O)Nc3ccc(C#CCCO)cc31)[C@H]2c1ccc(O)cc1	0.39 (inactive)	-0.293	0.211 (inactive)	-0.709 (inactive)	-0.317 (inactive)	-1.23 (inactive)	1.21	-0.687 (inactive)	0.0169 (inactive)	-3.93
CCOC(=O)C1=CCC(c2ccc(C#N)cc2)N(S(=O)(=O)c2ccc(C)cc2)C1 (stereo not given)	0.26 (inactive)	0.262	5.29 (inactive)	1.12 (inactive)	0.632 (inactive)	0.557 (inactive)	-0.118	0.292 (inactive)	0.62 (inactive)	-0.303
O=C1OCCC=C[C@H]2OC34C=CCN(Cc5ccccc5)C(=O)[C@H]3N(CCCCCCO)C(=O)[C@@H]4C12 (stereo not given in full)	1.12 (inactive)	-0.0831	0.944 (inactive)	0.396 (inactive)	0.884 (inactive)	0.43 (inactive)	1.2	1.11 (inactive)	0.0473 (inactive)	1.97
CC1=C2[C@@H](CCc3ccccc3)OB(O)C[C@@H]2n2c(=O)n(-c3ccccc3)c(=O)n2C1	-0.616 (inactive)	-0.347	1.57 (inactive)	0.323 (inactive)	-0.318 (inactive)	-0.31 (inactive)	0.417	-0.416 (inactive)	-1.61 (inactive)	-0.939
COc1ccc([Si](C)(C)[C@@H]2[C@@H](CCn3cc([C@H](O)c4ccccc4)nn3)O[C@]3(C(=O)N(Cc4cccc(N5CCOC5=O)c4)c4ccccc43)[C@H]2C)cc1	1 (inactive)	-0.328	26.3 (active)	12.8 (active)	1.33 (inactive)	1.68 (inactive)	0.324	-0.662 (inactive)	2.29 (inactive)	1.84
C=C[C@@H](COC(C)=O)N(Cc1ccc([N+](=O)[O-])cc1)S(=O)(=O)c1ccc(Br)cc1	2 (inactive)	0.0012	7.66 (inactive)	0.824 (inactive)	2.31 (inactive)	0.79 (inactive)	0.354	0.495 (inactive)	0.851 (inactive)	-0.559
COc1ccc(C#Cc2ccc3c(c2)[C@]2(C(=O)N3)[C@H](C(=O)NC[C@H](O)c3ccccc3)[C@H]3C(=O)O[C@H](c4ccccc4)[C@H](c4ccccc4)N3[C@@H]2c2ccc(OCCO)cc2)cc1	-0.877 (inactive)	0.0711	2.93 (inactive)	1.97 (inactive)	-0.0845 (inactive)	1.52 (inactive)	-0.321	1.4 (inactive)	-1.22 (inactive)	0.636
COCCOC(=O)N1C(=O)[C@@]2(c3cc(C#CCNC(N)=O)ccc31)[C@H](c1ccccc1OCCO)N1[C@H](c3ccccc3)[C@H](c3ccccc3)OC(=O)[C@H]1[C@@H]2C(N)=O	-0.816 (inactive)	-0.111	4.2 (inactive)	0.655 (inactive)	0.4 (inactive)	0.344 (inactive)	-0.463	2.29 (inactive)	-0.672 (inactive)	-0.584
CC(C)C(=C=CC[C@H](O)c1cccc(OCCO)c1)C[C@H](O)COCc1ccccc1	0.142 (inactive)	0.0455	12.8 (active)	2.04 (inactive)	0.367 (inactive)	0.627 (inactive)	-0.145	-1.77 (inactive)	-0.716 (inactive)	-2.13
CC(=O)Nc1cc(Br)ccc1C(=O)O	-0.657 (inactive)	0.0494	0.552 (inactive)	0.501 (inactive)	-0.904 (inactive)	0.305 (inactive)	-0.107	0.385 (inactive)	-0.128 (inactive)	-0.269
COCCOC(=O)N1C(=O)[C@@]2(c3cc(C#CCCO)ccc31)[C@H](c1ccc(O)cc1)N1[C@H](c3ccccc3)[C@H](c3ccccc3)OC(=O)[C@H]1[C@@H]2C(N)=O	-0.595 (inactive)	0.501	6.55 (inactive)	1.15 (inactive)	0.152 (inactive)	0.311 (inactive)	-0.218	0.712 (inactive)	-0.952 (inactive)	0.23
COC(=O)[C@@]1(Cc2ccc(OC)cc2)[C@H]2c3cc(C(=O)N(C)C)n(Cc4c(OC)[nH]cc(C)c4=O)c3C[C@H]2CN1C(=O)c1ccccc1	-0.348 (inactive)	0.276	0.275 (inactive)	-0.997 (inactive)	-0.456 (inactive)	-2.25 (inactive)	2.46	0.689 (inactive)	-0.265 (inactive)	-3.64
CN1C(=O)C2C=CC(C(O)c3ccccn3)N(Nc3ccccc3)C2C1=O (stereo not given)	-0.434 (inactive)	-0.093	0.844 (inactive)	1.09 (inactive)	-0.197 (inactive)	1.12 (inactive)	-0.669	-1.35 (inactive)	-4.52 (inactive)	-2.9
CCCCCCc1nc(CCCc2cc3c(c(CCCCCC)n2)[Si](C(C)C)(C(C)C)OC3)cc2c1[Si](C(C)C)(C(C)C)OC2	-0.613 (inactive)	0.13	0.611 (inactive)	-1.07 (inactive)	0.695 (inactive)	-1.72 (inactive)	0.62	-3.69 (inactive)	-1.13 (inactive)	-3.41
CCOC(=O)[C@H]1C/C=C/C[C@H](C(=O)OCC)C(=O)O[C@H]2[C@@H](OC)O[C@H](CO)[C@@H](OC(=O)Nc3ccc4c(c3)OCO4)[C@@H]2OC1=O	1.2 (inactive)	-0.0727	4.49 (inactive)	1.81 (inactive)	-0.564 (inactive)	1.73 (inactive)	0.483	-1.09 (inactive)	-0.854 (inactive)	-0.02
COc1ccc([Si](C)(C)[C@H]2[C@H](CCn3cc([C@H](O)c4ccccc4)nn3)O[C@@]3(C(=O)N(Cc4cccc(N5CCC5=O)c4)c4ccccc43)[C@@H]2C)cc1	2.02 (inactive)	0.167	9.44 (active)	0.475 (inactive)	-0.272 (inactive)	-0.87 (inactive)	1.77	0.0292 (inactive)	1.09 (inactive)	2.04
CN1C=C(C(=O)OCCS(C)(=O)=O)C(C(=O)OCCS(C)(=O)=O)=CC(CCCO)=CC1C1CC1 (stereo not given)	1.07 (inactive)	0.026	1.43 (inactive)	0.63 (inactive)	0.483 (inactive)	0.16 (inactive)	0.471	-2.51 (inactive)	-1.07 (inactive)	-1.38
COCCOC(=O)N1C(=O)[C@@]2(c3cc(C#CCCO)ccc31)[C@H](c1ccccc1OCCO)N1[C@H](c3ccccc3)[C@H](c3ccccc3)OC(=O)[C@H]1[C@@H]2C(=O)N1CCN(c2ncccn2)CC1	-0.33 (inactive)	0.85	2.52 (inactive)	1.32 (inactive)	-0.293 (inactive)	0.708 (inactive)	-0.262	1.22 (inactive)	1.05 (inactive)	1.16
